HepG2 tox: kills HepG2 cells in TGF-b inhibitor counter-screen; HepG2 CAGA-GFP viability, ATP luminescence, 18 h; 0.76% of 410,000 active; Potency, µM (titrated, usually from 46.1 µM), actives largely listed as cytotoxic
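HepG2 CAGA-GFP cells (1000/well, DMEM with 1% FBS) received compound, then TGF-beta at 500 pg/mL final, and were incubated 18 hours at 37 degrees C. Viability was read by CellTiter-Glo luminescence. Media-only wells were set as complete cell-killing and DMSO as no toxicity.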
Nrf2 inh: blocks Nrf2 signaling; AID 504444; A549 ARE-Fluc reporter, luciferase luminescence, 18-24 h; 2.1% of 360,000 active; Potency, µM (doses to about 46 µM), most hits filed as inhibitors; note: nearly all actives have a fitted effect of over 60% in size
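Cells were seeded and rested 2 h, then exposed to compounds for 18-24 h. CellTiter-Fluor was read first as a viability measure. BugLite was added 15 min before the final luminescent read of ARE-luciferase activity in A549 cells.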
TGFb inhibitor: blocks TGF-b signaling; HepG2 CAGA-GFP TGF-b/SMAD3 reporter, GFP fluorescence, 18 h; TGF-beta stimulated, 500 pg/mL final; Potency, µM (top dose mostly 46.1 µM), hits mostly inhibitors; 1.2% of 410,000 active; note: nearly all actives have a fitted effect of over 65% in size
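Read-out: total well GFP (ex488/em500-530) summed from mean per-cell fluorescence. Cells: HEPG2 CAGA-GFP, 1% FBS DMEM, 18 h at 37 degrees C with 500 pg/mL final TGF-beta. Unstimulated wells served as the full-inhibition control; stimulated DMSO wells = 0%.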
ATXN viability: viability counter-screen for ATXN expression inhibitors. S2 cells (HEK-293 line with an ATXN2-luciferase reporter) viability, CellTiter-Fluor protease fluorescence, 24 h. Potency, µM (titrated, usually from 56.7 µM), most hits filed as cytotoxic. 0.49% of 400,000 active. AID 651635; note: nearly all actives have a fitted effect of over 40% in size
A549 tox: kills or reduces viability of A549 cells in Nrf2 counter-screen | A549 ARE-Fluc cells, CellTiter-Fluor viability, 18-24 h | Potency, µM (highest dose often 46 µM), most hits filed as inhibitors | 0.16% of 390,000 active
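A549 ARE_Fluc cells in 5% FBS OPTI-MEM were exposed to compounds in concentration-response for 18-24 h at 37 deg C. Viability was read by CellTiter-Fluor fluorescence (Ex 405/Em 525) after 30 min, before the luciferase read.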
ATXN2 expr inh: reduces ATXN2 reporter expression in HEK-293 cells. 0.72% of 360,000 active. Potency, µM (doses to about 57 µM), hits mostly inhibitors. AID 1745845. HEK-293 ATXN2-luciferase reporter, luminescence, 24 h; note: nearly all actives have a fitted effect of over 55% in size
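ATXN2-luciferase reporter cells (luciferase flanked by upstream and downstream ATXN2 gene portions) were treated 24 h at 37 °C with compounds at up to 57 uM. SteadyGlo luminescence gave expression; GF-AFC fluorescence gave viability.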
Each line names hits and unclear results; the compound was inactive in the other large screens; ! = not active in a repeat. A selection: hits, their analogues and other compounds. The true share with any hit is near 3.8%. Calls come from the whole dose curve; as a rule, active = well fitted curve in the direction sought with a large enough effect; inconclusive = small, poorly fitted or top-dose-only effect, or another doubt; inactive = no such curve, though single readings can be large; an effect the other way counts as inactive or inconclusive.

C[C@H]1CN([C@@H](C)CO)C(=O)Cc2cc(NC(=O)CCC(F)(F)F)ccc2O[C@H]1CN(C)Cc1ccc(-c2ccccc2)cc1	HepG2 tox 18µM, Nrf2 inh inconclusive, TGFb inhibitor 13µM, ATXN2 expr inh inconclusive (no result: ATXN viability)
O=C(NCc1ccco1)c1ccc(Cn2c(SCc3ccccc3F)nc3cccnc32)cc1	Nrf2 inh inconclusive, TGFb inhibitor 13µM (no result: ATXN viability, ATXN2 expr inh)
Cc1ccc(NC(=O)C2CCN(C(=O)c3cnn(-c4ccccc4)c3-n3cccc3)CC2)cc1	Nrf2 inh inconclusive, TGFb inhibitor 11µM
COc1ccc(-c2cc3nc(C)c(CCC(=O)NCCc4ccc(Cl)cc4)c(C)n3n2)c(OC)c1	Nrf2 inh inconclusive, A549 tox inconclusive
COc1ccc(Cn2c(SCc3ccc(C(=O)NC4CCCCC4)cc3)nc3cccnc32)cc1	Nrf2 inh 18µM, A549 tox inconclusive
COc1ccc(NC(=O)CN2CCCN(S(=O)(=O)c3ccc(F)cc3)CC2)c(OC)c1	Nrf2 inh inconclusive, ATXN viability inconclusive
COc1ccc(C(=O)O/N=C(\N)c2ccccn2)cc1	Nrf2 inh inconclusive, ATXN2 expr inh 11µM
O=C(/C=C/c1ccc([N+](=O)[O-])cc1)Nc1cccc(S(=O)(=O)NC2=NCCCCC2)c1	Nrf2 inh 18.4µM, TGFb inhibitor inconclusive, ATXN viability inconclusive
Cc1ccc(NC(=O)C(c2ccccc2)c2ccccc2)c(O)c1	TGFb inhibitor 15.8µM
COc1ccc(Cn2ncc3c4sc(C)cc4n(C)c3c2=O)cc1F	none (no result: HepG2 tox, TGFb inhibitor, ATXN viability, ATXN2 expr inh)
Cc1cccc(NC(=S)N(CCCN2CCCC2)Cc2cccn2Cc2ccc(Cl)cc2)c1	Nrf2 inh inconclusive, TGFb inhibitor inconclusive, A549 tox inconclusive, ATXN2 expr inh 31.6µM (no result: ATXN viability)
CC(C)N(C(=S)Nc1ccc(S(=O)(=O)N2CCOCC2)cc1)c1ccccc1	none
Cc1ccc(N(CCC#N)C(=O)CCl)cc1C	HepG2 tox 11.2µM, TGFb inhibitor inconclusive, ATXN2 expr inh inconclusive (no result: ATXN viability)
CCCCN(CC)CCNC(=O)c1cc2c(=O)n(CC)c3ccccc3c2s1	HepG2 tox 12.6µM!, Nrf2 inh inconclusive
Cc1nnsc1S(=O)(=O)c1ccccc1	Nrf2 inh 8.2µM
CC(C(=O)N(C)c1ccccc1)N1CCN(C(=O)c2ccccc2)CC1 (centres undefined)	Nrf2 inh inconclusive
COc1ccccc1NS(=O)(=O)c1cccc(-n2c(O)c(C=Nc3ccccc3C(=O)O)c3ccccc3c2=O)c1	Nrf2 inh inconclusive, TGFb inhibitor inconclusive, ATXN viability 20µM
CC12CC3CC(C)(C1)CC(C(=O)N1CCN(C(=O)c4ccco4)CC1)(C3)C2	none
CCCC(CC)Sc1nc2c([nH]1)c(=S)n(C)c(=O)n2C (centres undefined)	Nrf2 inh inconclusive, TGFb inhibitor 7.9µM
O=C(O)/C=C/C(=O)c1c(-c2ccccc2)[nH]c2ccccc12	TGFb inhibitor 12.6µM
COc1ccc(N(CC(C)C)S(=O)(=O)c2nnc(NC(=O)c3cccs3)s2)cc1	Nrf2 inh 20.6µM (no result: ATXN viability, ATXN2 expr inh)
C[C@H](NC(=O)c1nc[nH]c1C(=O)N[C@@H](CCCCNC(=O)OC(C)(C)C)C(=O)OC(C)(C)C)C(=O)OC(C)(C)C	Nrf2 inh inconclusive, TGFb inhibitor inconclusive, ATXN viability inconclusive, ATXN2 expr inh inconclusive
COc1ccc(C(=O)NCc2c(C)nn(Cc3ccccc3)c2C)cc1S(=O)(=O)N1CCOCC1	none (no result: ATXN2 expr inh)
CNC(=O)C[C@H]1C(=O)N(c2ccc(Br)cc2)C[C@@H]1C	none (no result: Nrf2 inh, A549 tox)
CCOC(=O)N/N=C/c1ccc(N(CC)CC)cc1O	none
O=C(c1cc(S(=O)(=O)N2CCN(c3ccccc3)CC2)ccc1Cl)N1CCCCCCC1	Nrf2 inh 21µM, TGFb inhibitor inconclusive, ATXN viability inconclusive, ATXN2 expr inh inconclusive
CCc1ccc(CNC(=O)CN2C(=O)CSc3c2c(C)nn3-c2ccccc2)cc1	none
CCCCNC(=O)C1CCN(C(=O)N2CC(C)Oc3ccc(Cl)cc32)CC1 (centres undefined)	Nrf2 inh inconclusive (no result: ATXN viability, ATXN2 expr inh)
COc1ccc(C(C(=O)NC2CCCCC2)N(Cc2cccnc2)C(=O)c2snc(C(N)=O)c2N)cc1 (centres undefined)	none
CCOC(=O)/C=C/[C@H]1CCc2cccc(Cl)c2O1	none
CCC(C(=O)Nc1ccccc1F)n1nc(C)c2c(C)n(-c3ccccc3)nc2c1=O (centres undefined)	none
Cc1ccccc1OCC(=O)Nc1ccc(S(=O)(=O)N(Cc2ccccc2)c2ccccc2)cc1	none
O=C(CSc1nnc(CNC(=O)C23CC4CC(CC(C4)C2)C3)n1-c1ccc(F)cc1)Nc1ccc(F)cc1	TGFb inhibitor inconclusive
Cc1ccc(NC(=O)C2CCCN(S(=O)(=O)c3ccc4[nH]c(=O)ccc4c3)C2)c(C)c1 (centres undefined)	ATXN viability inconclusive, ATXN2 expr inh inconclusive
COCCNc1nc(Oc2ccc(NC(C)=O)cc2)c2sc(-c3ccccc3)cc2n1	TGFb inhibitor inconclusive, ATXN viability inconclusive, ATXN2 expr inh inconclusive (no result: Nrf2 inh, A549 tox)
CC(C)CN1C(=O)C(=O)N(CC(=O)Nc2cc(Cl)ccc2Oc2ccccc2)C1=O	Nrf2 inh 23µM, A549 tox inconclusive (no result: ATXN2 expr inh)
CCCCCc1cc(=O)oc2c(C(CCN(CC)CC)c3ccc(N(C)C)cc3)c(OC)cc(OC)c12 (centres undefined)	TGFb inhibitor inconclusive, ATXN viability 25.1µM, ATXN2 expr inh inconclusive
Cc1ccc(C(C)C)c(OCc2ccc(C(=O)N/N=C/c3cccc(O)c3O)cc2)c1	Nrf2 inh inconclusive, TGFb inhibitor inconclusive, A549 tox inconclusive, ATXN2 expr inh 3µM
CC(C)(C)OC(=O)NCCCCCNC(=O)c1nc[nH]c1C(=O)NCCCCCNC(=O)OC(C)(C)C	Nrf2 inh 13µM, TGFb inhibitor inconclusive, ATXN viability 25.1µM, ATXN2 expr inh 22.4µM
CC(c1ccccc1)N1C(=O)/C(=C/c2ccncc2)SC1=S (centres undefined)	Nrf2 inh inconclusive, TGFb inhibitor inconclusive, ATXN viability 22.4µM (no result: ATXN2 expr inh)
COc1ccc(CNC(=O)C(C)N2CCN(S(=O)(=O)c3ccccc3F)CC2)cc1 (centres undefined)	none
COc1ccc(Br)cc1CNc1ccc(O)cc1	HepG2 tox 13µM, TGFb inhibitor inconclusive
